Common to all, as to conditions: mRNA level, 48 h; actives raise or lower the signal
Read-out in assay [1]: ABC Transporter (ABCC2), ABCC2 (gene 1244)
The experiment in a line: LTEA_HepaRG_ABCC2: Life Technologies and Expression Analysis (LTEA) Assay for ABC Transporter (ABCC2) using HepaRG (AID 2283464). The method, boiled down:
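HepaRG, 48 h post-plating; serum-free induction medium; cpd 8-pt, 100 uM top, half-log, 0.5% DMSO, duplicate, 48 h. Readout: ABCC2 mRNA by qRT-PCR, norm. ACTB/GAPDH/POLR2A. Bidirectional fit vs DMSO baseline.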

Read-out in assay [2]: Broad substrate specificity ATP-binding cassette transporter ABCG2 (Homo sapiens) (UniProt Q9UNQ0)
The experiment in a line: LTEA_HepaRG_ABCG2: Life Technologies and Expression Analysis (LTEA) Assay for ABC Transporter (ABCG2) using HepaRG (AID 2283465). The essentials:
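Differentiated HepaRG cells in serum-free induction medium were exposed for 48 h, in duplicate, to eight half-log concentrations up to 100 uM in 0.5% DMSO. ABCG2 mRNA was measured by TaqMan qRT-PCR, normalized to ACTB, GAPDH and POLR2A, and fitted bidirectionally versus DMSO.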

Read-out in assay [3]: ATP-citrate lyase (ACLY), ACLY (gene 47)
The experiment in a line: LTEA_HepaRG_ACLY: Life Technologies and Expression Analysis (LTEA) Assay for ATP-citrate lyase (ACLY) using HepaRG (AID 2283466). The essentials: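 Differentiated human HepaRG cells in serum-free induction medium exposed 48 h, in duplicate, to eight half-log concentrations from 100 uM top in 0.5% DMSO; ACLY mRNA measured by qRT-PCR, normalized to ACTB, GAPDH, POLR2A, fitted bidirectionally versus DMSO.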

Read-out in assay [4]: Peroxisomal acyl-coenzyme A oxidase 1 (ACOX1) gene, ACOX1 (gene 51)
Description: LTEA_HepaRG_ACOX1: Life Technologies and Expression Analysis (LTEA) Assay for Peroxisomal acyl-coenzyme A oxidase 1 (ACOX1) gene using HepaRG (AID 2283467). The method, boiled down:
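Differentiated human HepaRG cells were exposed in duplicate for 48 h in serum-free induction medium to eight half-log concentrations up to 100 uM in 0.5% DMSO. ACOX1 mRNA was then quantified by TaqMan qRT-PCR, normalized to ACTB, GAPDH and POLR2A.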

Read-out in assay [5]: Alkaline Phosphatase, Placental (ALPP) gene, ALPP (gene 250)
Description: LTEA_HepaRG_ALPP: Life Technologies and Expression Analysis (LTEA) Assay for Alkaline Phosphatase, Placental (ALPP) gene using HepaRG (AID 2283468). The method, boiled down:
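HepaRG, 48 h plating then 48 h dosing, serum-free induction medium, 0.5% DMSO. 8 conc, half-log, max 100 uM, duplicates. Endpoint: ALPP transcript by qRT-PCR, housekeeping-normalized; gain or loss fitted vs DMSO.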

Read-out in assay [6]: Bcl-2 (BAX) gene, BAX (gene 581)
The experiment in a line: LTEA_HepaRG_BAX: Life Technologies and Expression Analysis (LTEA) Assay for Bcl-2 (BAX) gene using HepaRG (AID 2283470). The essentials: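 Concentration-response endpoint fitted in both directions relative to 0.5% DMSO vehicle. Human HepaRG cultures receive test chemicals for 48 h at up to 100 uM; BAX mRNA is quantified by qRT-PCR against housekeeping genes.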

Read-out in assay [7]: adenosine kinase (ADK) gene, ADK (gene 132)
Description: LTEA_HepaRG_ADK: Life Technologies and Expression Analysis (LTEA) Assay for adenosine kinase (ADK) gene using HepaRG (AID 2283471). The method, boiled down: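 ADK expression quantified by qRT-PCR, normalised to three housekeeping genes, after 48 h exposure of HepaRG cells to eight concentrations (top 100 uM, half-log steps, duplicate, 0.5% DMSO). Up- or down-regulation fitted relative to vehicle.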

Read-out in assay [8]: Alpha-fetoprotein (AFP) gene, AFP (gene 174)
The experiment in a line: LTEA_HepaRG_AFP: Life Technologies and Expression Analysis (LTEA) Assay for Alpha-fetoprotein (AFP) gene using HepaRG (AID 2283472). The method, boiled down:
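After a 48 h plating period, cells are moved to serum-free induction medium and dosed in duplicate (100 uM maximum, half-log dilutions, 0.5% DMSO) for another 48 h. Total RNA goes to TaqMan qRT-PCR; AFP signal is housekeeping-normalized.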

Read-out in a further assay: BCL2L11 (gene 10018)
The experiment in a line: LTEA_HepaRG_BCL2L11: Life Technologies and Expression Analysis (LTEA) Assay for Bcl-2 (BCL2L11) gene using HepaRG (AID 2283473). The method, boiled down:
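Read-out is BCL2L11 transcript level by qRT-PCR, normalized to three housekeeping genes and fitted bidirectionally against 0.5% DMSO vehicle. HepaRG cells received chemicals for 48 h in serum-free induction medium, 100 uM down in half-log dilutions.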

Read-out in assay [9]: Apolipoprotein A-V (APOA5) gene, APOA5 (gene 116519)
The experiment in a line: LTEA_HepaRG_APOA5: Life Technologies and Expression Analysis (LTEA) Assay for Apolipoprotein A-V (APOA5) gene using HepaRG (AID 2283474). The method, boiled down: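 Readout is APOA5 transcript level by qRT-PCR on Fluidigm dynamic arrays, normalized to three housekeeping genes. HepaRG cultures received chemicals for 48 h at up to 100 uM (half-log steps, 0.5% DMSO), with gain or loss scored relative to DMSO.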

Read-out in assay [10]: Apoptosis regulator Bcl-2 (Homo sapiens) (UniProt P10415)
Description: LTEA_HepaRG_BCL2: Life Technologies and Expression Analysis (LTEA) Assay for Bcl-2 gene using HepaRG (AID 2283475).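 Further: BCL2 transcript by TaqMan qRT-PCR normalised to ACTB GAPDH and POLR2A.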 The method, boiled down:
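Expression change of BCL2 mRNA in HepaRG after 48 h dosing, quantified by TaqMan qRT-PCR against three endogenous controls. Concentration-response used eight points up to 100 uM, vehicle 0.5% DMSO.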

Read-out in assay [11]: Bcl-2 (BID) gene, BID (gene 637)
The experiment in a line: LTEA_HepaRG_BID: Life Technologies and Expression Analysis (LTEA) Assay for Bcl-2 (BID) gene using HepaRG (AID 2283476). The method, boiled down:
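Gain or loss of BID expression is fitted relative to 0.5% DMSO vehicle. Human HepaRG liver cells received a 48 h chemical exposure over an eight-point concentration range.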

Read-out in another assay: Caspase-3 (Homo sapiens) (UniProt P42574)
The experiment in a line: LTEA_HepaRG_CASP3: Life Technologies and Expression Analysis (LTEA) Assay for cysteine-aspartic acid protease (CASP3) using HepaRG (AID 2283477). The method, boiled down: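 Read-out is CASP3 mRNA level by TaqMan qRT-PCR in human HepaRG cells after 48 h chemical exposure. Eight half-log concentrations topping at 100 uM were tested in 0.5% DMSO; gain or loss was fitted relative to DMSO.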

Read-out in assay [12]: Cytochrome P450 (CYP24A1), CYP24A1 (gene 1591)
Description: LTEA_HepaRG_CYP24A1: Life Technologies and Expression Analysis (LTEA) Assay for Cytochrome P450 (CYP24A1) using HepaRG (AID 2283478). The essentials: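 HepaRG, 48 h chemical exposure, 8-pt half-log CRC from 100 uM, 0.5% DMSO vehicle, duplicates. Endpoint: CYP24A1 mRNA by Fluidigm TaqMan qRT-PCR, normalized ACTB/GAPDH/POLR2A; gain/loss fit vs DMSO.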

Read-out in assay [13]: Cytochrome P450 (CYP1A2), CYP1A2 (gene 1544)
The experiment in a line: LTEA_HepaRG_CYP1A2: Life Technologies and Expression Analysis (LTEA) Assay for Cytochrome P450 (CYP1A2) using HepaRG (AID 2283479). The method, boiled down: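 CYP1A2 transcript induction or loss, quantified by Fluidigm qRT-PCR against three housekeeping genes, was fitted bidirectionally against 0.5% DMSO controls. Human HepaRG cells received eight half-log concentrations from 100 uM over 48 h.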

Read-out in assay [14]: cysteine-aspartic acid protease (CASP8), CASP8 (gene 841)
The experiment in a line: LTEA_HepaRG_CASP8: Life Technologies and Expression Analysis (LTEA) Assay for cysteine-aspartic acid protease (CASP8) using HepaRG (AID 2283480). The essentials:
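Differentiated human HepaRG cells, plated 48 h then switched to serum-free induction medium, were exposed in duplicate for 48 h to 8 half-log concentrations up to 100 uM in 0.5% DMSO. CASP8 mRNA was quantified by qRT-PCR, normalized to ACTB/GAPDH/POLR2A.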

Read-out in assay [15]: Cytochrome P450 (CYP2B6), CYP2B6 (gene 1555)
The experiment in a line: LTEA_HepaRG_CYP2B6: Life Technologies and Expression Analysis (LTEA) Assay for Cytochrome P450 (CYP2B6) using HepaRG (AID 2283481). The essentials: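 HepaRG cells plated 48 h, switched to serum-free induction medium, then dosed 48 h (8 points, half-log from 100 uM, 0.5% DMSO). RNA isolated; CYP2B6 expression measured by qRT-PCR; gain or loss fitted relative to DMSO.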

Read-out in assay [16]: Cytochrome P450 2C19 (Homo sapiens) (UniProt P33261)
Description: LTEA_HepaRG_CYP2C19: Life Technologies and Expression Analysis (LTEA) Assay for CYP2C19 using HepaRG (AID 2283482). The essentials:
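Transcript levels of CYP2C19 were quantified by qRT-PCR after HepaRG cells were treated for 48 hours with test chemicals up to 100 uM (eight half-log concentrations, 0.5% DMSO vehicle). Gain or loss of signal was fitted relative to DMSO.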

Read-out in a further assay: CYP2C8 (gene 1558)
The experiment in a line: LTEA_HepaRG_CYP2C8: Life Technologies and Expression Analysis (LTEA) Assay for CYP2C8 using HepaRG (AID 2283483). The method, boiled down:
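Differentiated human HepaRG cells were exposed for 48 h in serum-free induction medium to eight half-log concentrations up to 100 uM in 0.5% DMSO, in duplicate. CYP2C8 mRNA was measured by TaqMan qRT-PCR, normalized to ACTB, GAPDH and POLR2A, and fitted bidirectionally against DMSO.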

Molecules are shown by their SMILES. Active and inactive are the calls of the source. How the source made its calls: active means hit-call score of the fitted dose curve at least 0.9, where 1 is the maximum; inactive means score below 0.9.

Sequence of Cytochrome P450 2C19 (Homo sapiens) (P33261 whole entry, looked up): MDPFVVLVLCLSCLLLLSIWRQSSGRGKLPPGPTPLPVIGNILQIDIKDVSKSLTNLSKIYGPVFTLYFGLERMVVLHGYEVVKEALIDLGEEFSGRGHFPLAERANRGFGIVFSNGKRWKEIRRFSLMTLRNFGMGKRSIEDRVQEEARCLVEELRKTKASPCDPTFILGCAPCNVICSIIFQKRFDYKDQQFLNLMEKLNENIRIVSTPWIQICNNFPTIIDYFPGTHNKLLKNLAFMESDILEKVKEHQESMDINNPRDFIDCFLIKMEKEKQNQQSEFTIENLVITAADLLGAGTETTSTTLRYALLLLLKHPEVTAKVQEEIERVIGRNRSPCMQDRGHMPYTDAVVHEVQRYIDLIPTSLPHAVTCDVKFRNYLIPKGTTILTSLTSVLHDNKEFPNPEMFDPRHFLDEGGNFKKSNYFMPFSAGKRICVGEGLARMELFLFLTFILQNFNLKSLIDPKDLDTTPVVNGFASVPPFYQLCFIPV
Sequence of Apoptosis regulator Bcl-2 (Homo sapiens) (P10415 whole entry, looked up): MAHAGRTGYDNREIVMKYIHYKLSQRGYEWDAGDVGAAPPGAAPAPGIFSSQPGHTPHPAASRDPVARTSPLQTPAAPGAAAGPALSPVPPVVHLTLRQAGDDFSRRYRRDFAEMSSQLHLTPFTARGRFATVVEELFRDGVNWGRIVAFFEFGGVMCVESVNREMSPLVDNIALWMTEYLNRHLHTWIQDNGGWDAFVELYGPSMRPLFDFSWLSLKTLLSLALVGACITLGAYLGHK
Sequence of Caspase-3 (Homo sapiens) (P42574 whole entry, looked up): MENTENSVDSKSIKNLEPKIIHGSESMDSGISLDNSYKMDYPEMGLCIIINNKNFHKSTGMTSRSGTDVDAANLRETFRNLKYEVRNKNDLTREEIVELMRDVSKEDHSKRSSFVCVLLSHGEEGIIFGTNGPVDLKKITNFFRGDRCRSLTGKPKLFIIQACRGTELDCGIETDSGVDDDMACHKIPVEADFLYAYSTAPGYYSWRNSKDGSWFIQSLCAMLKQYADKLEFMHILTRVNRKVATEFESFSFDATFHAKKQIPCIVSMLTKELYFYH
Sequence of Broad substrate specificity ATP-binding cassette transporter ABCG2 (Homo sapiens) (Q9UNQ0 whole entry, looked up): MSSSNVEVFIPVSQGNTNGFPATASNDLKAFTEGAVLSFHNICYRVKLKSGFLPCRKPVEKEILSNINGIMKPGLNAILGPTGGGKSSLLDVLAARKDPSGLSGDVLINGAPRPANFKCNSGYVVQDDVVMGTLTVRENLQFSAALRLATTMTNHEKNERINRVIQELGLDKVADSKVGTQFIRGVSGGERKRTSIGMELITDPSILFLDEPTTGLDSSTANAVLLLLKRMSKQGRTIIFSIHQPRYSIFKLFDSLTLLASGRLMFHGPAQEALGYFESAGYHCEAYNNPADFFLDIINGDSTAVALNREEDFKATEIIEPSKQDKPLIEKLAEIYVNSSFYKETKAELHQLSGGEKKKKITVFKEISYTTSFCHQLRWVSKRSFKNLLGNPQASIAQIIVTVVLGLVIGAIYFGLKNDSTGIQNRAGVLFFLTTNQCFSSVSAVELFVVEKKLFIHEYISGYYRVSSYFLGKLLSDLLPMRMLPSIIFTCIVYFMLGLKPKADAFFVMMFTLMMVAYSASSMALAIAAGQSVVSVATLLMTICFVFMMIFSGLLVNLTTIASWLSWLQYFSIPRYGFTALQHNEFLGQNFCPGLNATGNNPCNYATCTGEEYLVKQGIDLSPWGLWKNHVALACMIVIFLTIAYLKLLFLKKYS

As usually defined, the AC50 is the midpoint of the concentration-response curve, whichever way the signal moves. On to `O=[N+]([O-])c1ccc(Cl)c(Cl)c1`, for which the compound was called inactive in [1], in assay [2], in assay [3], in assay [4], in assay [5] and in assay [6]. Besides, the compound was called inactive (in [7]; in assay [8]; with BCL2L11 (gene 10018); in assay [9]; in assay [10]; in [11]). Besides, the call (in the assay with Caspase-3 (Homo sapiens); in assay [12]; in [14]; in assay [15]; in assay [16]; in the assay with CYP2C8 (gene 1558)) was inactive. In [13], the AC50 was 1.36 µM (active).

As to `CC(Cl)(Cl)C(=O)O`, the call in assay [1], in assay [2], in assay [3], in assay [4], in [5] and in assay [6] was inactive. Further, the outcome (in [7]; in [8]; in the assay with BCL2L11 (gene 10018); in assay [9]; in assay [10]; in assay [11]) was inactive. The result (in the assay with Caspase-3 (Homo sapiens); in assay [13]; in assay [14]; in assay [15]; in [16]; with CYP2C8 (gene 1558)) was inactive.

For the compound `CN(C)C(=O)Cl`, the compound was classed as inactive in assay [1], in assay [2], in assay [3], in [4], in assay [5] and in assay [6]. In addition, the compound was classed as inactive (in [7]; in [8]; with BCL2L11 (gene 10018); in assay [9]; in [10]; in assay [11]). In addition, the result (with Caspase-3 (Homo sapiens); in assay [12]; in [13]; in [14]; in assay [15]; in assay [16]) was inactive. In the assay with CYP2C8 (gene 1558), the compound was called inactive.

In the case of `CCN(CC)c1ccccc1`, the result in assay [1], in assay [2], in assay [3], in [4], in assay [5] and in assay [6] was inactive. Further, the outcome (in [7]; in assay [8]; with BCL2L11 (gene 10018); in [9]; in assay [10]; in assay [11]) was inactive. Besides, the result (with Caspase-3 (Homo sapiens); in assay [12]; in assay [14]; in [15]; in assay [16]; in the assay with CYP2C8 (gene 1558)) was inactive. The AC50 in assay [13] is 39 µM (active).

As for `CCCCN(CCCC)SN(C)C(=O)Oc1cccc2c1OC(C)(C)C2`, the outcome in [1], in [2], in assay [3], in assay [4], in assay [5] and in assay [6] was inactive. For the same compound, the result (in [7]; in assay [8]; with BCL2L11 (gene 10018); in [9]; in [10]; in assay [11]) was inactive. Also, the compound was called inactive (in the assay with Caspase-3 (Homo sapiens); in assay [12]; in [13]; in assay [14]; with CYP2C8 (gene 1558)). Besides, the AC50 in assay [15] is 6.66 µM (active); in [16], 16.7 µM (active).

These data come from PubChem BioAssay (EPA / NIEHS).
